Measured values published in article PMC7862700, “An all-to-all approach to the identification of sequence-specific readers for epigenetic DNA modifications on cytosine”.

Tests used:
Experiment in all cases: DAPPL (digital affinity profiling via proximity ligation, sequencing); 10 mM Tris-HCl pH 7.5, 50 mM NaCl, 1 mM DTT, 4% glycerol, room temperature, 30 min; GST-TFs on glutathione beads, 16-mer random dsDNA library, 0.1% formaldehyde crosslink after washing; high values mean tight binding
FLI1 = target: T1, FLI1 (Homo sapiens, UniProt Q01543 1-452); conditions: protein: recombinant; tags: N-terminal GST; dsDNA, one strand shown
T1 sequence: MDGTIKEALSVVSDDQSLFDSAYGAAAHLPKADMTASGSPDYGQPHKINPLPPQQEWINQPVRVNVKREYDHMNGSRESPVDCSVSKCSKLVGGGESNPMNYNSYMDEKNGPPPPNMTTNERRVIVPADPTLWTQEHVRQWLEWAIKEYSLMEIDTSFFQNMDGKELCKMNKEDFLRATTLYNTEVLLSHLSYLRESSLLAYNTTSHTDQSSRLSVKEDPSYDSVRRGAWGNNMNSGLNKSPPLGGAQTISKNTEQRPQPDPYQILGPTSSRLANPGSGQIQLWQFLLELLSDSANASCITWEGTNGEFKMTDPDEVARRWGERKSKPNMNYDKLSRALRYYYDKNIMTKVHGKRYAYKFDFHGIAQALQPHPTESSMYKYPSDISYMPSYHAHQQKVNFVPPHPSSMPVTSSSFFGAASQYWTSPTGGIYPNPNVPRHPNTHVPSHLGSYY
Procedure, shortened: (§1)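 Yeast served to express human transcription factors as GST fusions, which were then captured on glutathione beads and labelled with DNA barcodes. Pooled with a tag-only sample, they were incubated with 200 nmole of a 16-mer random double-stranded DNA library for 30 min at room temperature in Tris/NaCl/DTT/glycerol buffer, washed, crosslinked with 0.1% formaldehyde, ligated by proximity, amplified by PCR and sequenced. Dividing each hexamer's read frequency for a factor by its frequency for the tag-only sample gives the binding signal.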

ELK1 = target: T2, ELK1 (Homo sapiens, UniProt P19419 1-428); conditions: protein: recombinant; tags: N-terminal GST; dsDNA, one strand shown
T2 sequence: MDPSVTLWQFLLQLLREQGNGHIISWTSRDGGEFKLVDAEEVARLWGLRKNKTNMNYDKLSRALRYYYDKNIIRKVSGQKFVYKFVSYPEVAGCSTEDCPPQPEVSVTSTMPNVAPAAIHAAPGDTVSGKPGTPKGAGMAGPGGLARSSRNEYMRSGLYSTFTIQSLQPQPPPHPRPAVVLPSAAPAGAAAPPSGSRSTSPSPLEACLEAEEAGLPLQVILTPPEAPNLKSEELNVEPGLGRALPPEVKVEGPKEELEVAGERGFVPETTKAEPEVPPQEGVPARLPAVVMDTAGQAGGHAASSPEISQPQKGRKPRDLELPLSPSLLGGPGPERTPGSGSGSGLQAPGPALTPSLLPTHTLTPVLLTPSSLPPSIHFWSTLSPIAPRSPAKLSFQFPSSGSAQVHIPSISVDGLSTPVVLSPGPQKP
Procedure, shortened: as §1

GABPA = target: T3, GABPA (Homo sapiens, UniProt Q06546 1-454); conditions: protein: recombinant; tags: N-terminal GST; dsDNA, one strand shown
T3 sequence: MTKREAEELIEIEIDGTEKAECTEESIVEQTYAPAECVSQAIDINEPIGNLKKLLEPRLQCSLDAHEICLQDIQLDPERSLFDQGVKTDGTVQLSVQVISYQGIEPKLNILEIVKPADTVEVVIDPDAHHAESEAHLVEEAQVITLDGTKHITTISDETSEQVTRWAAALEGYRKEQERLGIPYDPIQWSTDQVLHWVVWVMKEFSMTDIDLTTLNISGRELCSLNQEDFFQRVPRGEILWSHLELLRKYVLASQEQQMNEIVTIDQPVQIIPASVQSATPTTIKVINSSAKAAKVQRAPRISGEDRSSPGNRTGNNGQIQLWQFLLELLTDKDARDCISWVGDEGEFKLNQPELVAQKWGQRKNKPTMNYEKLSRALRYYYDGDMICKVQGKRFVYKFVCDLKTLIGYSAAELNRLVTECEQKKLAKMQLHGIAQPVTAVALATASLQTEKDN
Procedure, shortened: as §1

ERG = target: T4, ERG (Homo sapiens, UniProt P11308 1-479); conditions: protein: recombinant; tags: N-terminal GST; dsDNA, one strand shown
T4 sequence: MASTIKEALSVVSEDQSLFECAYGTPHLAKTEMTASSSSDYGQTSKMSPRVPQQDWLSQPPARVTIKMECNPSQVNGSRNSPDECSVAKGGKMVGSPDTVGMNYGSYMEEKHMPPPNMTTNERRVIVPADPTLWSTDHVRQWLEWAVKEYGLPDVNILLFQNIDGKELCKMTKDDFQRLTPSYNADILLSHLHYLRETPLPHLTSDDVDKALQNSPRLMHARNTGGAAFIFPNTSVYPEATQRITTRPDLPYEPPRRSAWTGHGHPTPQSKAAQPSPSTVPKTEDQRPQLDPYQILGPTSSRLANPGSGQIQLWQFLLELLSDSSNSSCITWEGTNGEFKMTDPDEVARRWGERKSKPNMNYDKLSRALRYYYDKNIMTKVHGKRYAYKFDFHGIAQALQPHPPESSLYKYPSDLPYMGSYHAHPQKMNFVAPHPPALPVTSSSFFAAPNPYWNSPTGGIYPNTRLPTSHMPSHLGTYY
Procedure, shortened: as §1

ELF1 = ELF1 (Homo sapiens, UniProt P32519 1-619); conditions: protein: recombinant; tags: N-terminal GST; dsDNA, one strand shown
Sequence of ELF1 (P32519 whole entry): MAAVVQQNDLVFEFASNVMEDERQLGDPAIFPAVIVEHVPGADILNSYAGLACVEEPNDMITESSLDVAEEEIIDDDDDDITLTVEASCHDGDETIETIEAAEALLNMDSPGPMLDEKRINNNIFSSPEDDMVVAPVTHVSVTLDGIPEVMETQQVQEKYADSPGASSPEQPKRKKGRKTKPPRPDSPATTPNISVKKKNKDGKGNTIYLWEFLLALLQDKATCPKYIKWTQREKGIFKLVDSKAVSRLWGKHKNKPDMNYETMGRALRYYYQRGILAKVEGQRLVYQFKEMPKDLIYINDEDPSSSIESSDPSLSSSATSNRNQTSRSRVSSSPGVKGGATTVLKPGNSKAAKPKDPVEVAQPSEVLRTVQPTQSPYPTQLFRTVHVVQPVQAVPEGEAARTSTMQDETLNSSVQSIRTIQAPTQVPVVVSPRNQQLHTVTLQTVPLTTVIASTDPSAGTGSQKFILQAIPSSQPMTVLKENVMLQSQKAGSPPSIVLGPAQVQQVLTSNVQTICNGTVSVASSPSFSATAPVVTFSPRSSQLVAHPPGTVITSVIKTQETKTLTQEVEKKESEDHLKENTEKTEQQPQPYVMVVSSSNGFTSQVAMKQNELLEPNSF
Procedure, shortened: as §1

EHF = target: T5, EHF (Homo sapiens, UniProt Q9NZC4 1-300); conditions: protein: recombinant; tags: N-terminal GST; dsDNA, one strand shown
T5 sequence: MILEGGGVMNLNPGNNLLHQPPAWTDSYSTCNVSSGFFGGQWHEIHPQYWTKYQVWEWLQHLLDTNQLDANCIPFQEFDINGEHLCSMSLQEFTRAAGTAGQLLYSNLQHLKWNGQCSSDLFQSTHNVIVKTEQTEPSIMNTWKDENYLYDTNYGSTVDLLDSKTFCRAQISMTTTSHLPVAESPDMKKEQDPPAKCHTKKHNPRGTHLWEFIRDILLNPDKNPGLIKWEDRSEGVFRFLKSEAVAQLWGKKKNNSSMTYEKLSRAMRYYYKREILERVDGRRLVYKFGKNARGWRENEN
Procedure, shortened: as §1

SPI1 = SPI1 (Homo sapiens, UniProt P17947 1-270); conditions: protein: recombinant; tags: N-terminal GST; dsDNA, one strand shown
Procedure, shortened: as §1

SPIB = SPIB (Homo sapiens, UniProt Q01892 1-262); conditions: protein: recombinant; tags: N-terminal GST; dsDNA, one strand shown
Sequence of SPIB (Q01892 whole entry): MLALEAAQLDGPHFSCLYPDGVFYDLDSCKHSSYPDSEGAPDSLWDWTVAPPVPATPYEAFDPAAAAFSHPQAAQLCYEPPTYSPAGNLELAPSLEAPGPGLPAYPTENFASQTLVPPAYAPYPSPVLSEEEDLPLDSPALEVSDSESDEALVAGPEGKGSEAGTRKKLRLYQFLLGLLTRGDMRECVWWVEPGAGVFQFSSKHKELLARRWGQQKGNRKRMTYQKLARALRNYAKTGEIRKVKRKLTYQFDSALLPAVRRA
Procedure, shortened: as §1

ELK3 = target: T6, ELK3 (Homo sapiens, UniProt P41970 1-407); conditions: protein: recombinant; tags: N-terminal GST; dsDNA, one strand shown
T6 sequence: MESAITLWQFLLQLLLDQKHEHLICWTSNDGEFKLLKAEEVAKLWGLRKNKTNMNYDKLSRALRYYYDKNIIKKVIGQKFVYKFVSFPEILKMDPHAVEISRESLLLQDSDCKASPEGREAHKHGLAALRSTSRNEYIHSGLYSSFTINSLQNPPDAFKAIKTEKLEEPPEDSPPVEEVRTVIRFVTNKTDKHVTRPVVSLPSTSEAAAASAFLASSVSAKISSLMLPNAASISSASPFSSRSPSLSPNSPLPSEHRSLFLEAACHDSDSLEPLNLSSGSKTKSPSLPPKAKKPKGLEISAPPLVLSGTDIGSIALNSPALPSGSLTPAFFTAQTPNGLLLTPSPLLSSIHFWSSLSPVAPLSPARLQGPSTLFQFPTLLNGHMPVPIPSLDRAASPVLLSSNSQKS
Procedure, shortened: as §1

FEV = target: T7, FEV (Homo sapiens, UniProt Q99581 1-238); conditions: protein: recombinant; tags: N-terminal GST; dsDNA, one strand shown
T7 sequence: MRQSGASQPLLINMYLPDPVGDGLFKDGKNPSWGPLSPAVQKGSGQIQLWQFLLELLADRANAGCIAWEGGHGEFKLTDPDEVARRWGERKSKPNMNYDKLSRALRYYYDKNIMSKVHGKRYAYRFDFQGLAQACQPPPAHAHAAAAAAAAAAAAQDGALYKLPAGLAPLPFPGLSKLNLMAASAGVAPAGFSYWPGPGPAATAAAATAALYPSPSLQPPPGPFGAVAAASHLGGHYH
Procedure, shortened: as §1

ETV5 = ETV5 (Homo sapiens, UniProt P41161 1-510); conditions: protein: recombinant; tags: N-terminal GST; dsDNA, one strand shown
Sequence of ETV5 (P41161 whole entry): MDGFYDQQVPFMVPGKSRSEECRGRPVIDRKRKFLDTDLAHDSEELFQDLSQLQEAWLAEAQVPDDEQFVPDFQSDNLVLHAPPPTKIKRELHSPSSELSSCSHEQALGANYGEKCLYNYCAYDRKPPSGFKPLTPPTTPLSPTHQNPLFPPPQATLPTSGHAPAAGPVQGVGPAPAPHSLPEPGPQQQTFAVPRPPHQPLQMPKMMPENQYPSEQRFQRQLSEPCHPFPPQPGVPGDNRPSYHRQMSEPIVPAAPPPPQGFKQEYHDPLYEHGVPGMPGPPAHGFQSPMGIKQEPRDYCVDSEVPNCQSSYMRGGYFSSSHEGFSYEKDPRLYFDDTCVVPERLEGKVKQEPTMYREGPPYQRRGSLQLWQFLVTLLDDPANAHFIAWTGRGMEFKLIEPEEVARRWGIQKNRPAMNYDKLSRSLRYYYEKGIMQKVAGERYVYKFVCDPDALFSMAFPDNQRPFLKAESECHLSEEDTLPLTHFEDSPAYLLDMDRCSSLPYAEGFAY
Procedure, shortened: as §1

HSF1 = HSF1 (Homo sapiens, UniProt Q00613 1-529); conditions: protein: recombinant; tags: N-terminal GST; chain copies: 3; dsDNA, one strand shown
Sequence of HSF1 (Q00613 whole entry): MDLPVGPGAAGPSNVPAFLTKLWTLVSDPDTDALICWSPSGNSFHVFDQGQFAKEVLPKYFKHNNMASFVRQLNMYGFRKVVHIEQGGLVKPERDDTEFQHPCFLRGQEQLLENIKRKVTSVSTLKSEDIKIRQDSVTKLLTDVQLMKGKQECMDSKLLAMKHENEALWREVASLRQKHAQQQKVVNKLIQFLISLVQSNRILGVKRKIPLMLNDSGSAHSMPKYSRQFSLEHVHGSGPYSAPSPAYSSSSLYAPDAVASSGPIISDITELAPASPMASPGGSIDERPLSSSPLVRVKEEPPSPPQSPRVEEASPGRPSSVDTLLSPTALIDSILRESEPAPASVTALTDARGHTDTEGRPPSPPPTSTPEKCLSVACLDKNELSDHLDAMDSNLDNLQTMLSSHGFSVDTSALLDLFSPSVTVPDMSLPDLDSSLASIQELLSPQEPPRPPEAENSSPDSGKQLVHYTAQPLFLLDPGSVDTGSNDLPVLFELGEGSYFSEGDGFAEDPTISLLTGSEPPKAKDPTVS
Procedure, shortened: as §1

SPIC = target: T8, SPIC (Homo sapiens, UniProt Q8N5J4 1-248); conditions: protein: recombinant; tags: N-terminal GST; dsDNA, one strand shown
T8 sequence: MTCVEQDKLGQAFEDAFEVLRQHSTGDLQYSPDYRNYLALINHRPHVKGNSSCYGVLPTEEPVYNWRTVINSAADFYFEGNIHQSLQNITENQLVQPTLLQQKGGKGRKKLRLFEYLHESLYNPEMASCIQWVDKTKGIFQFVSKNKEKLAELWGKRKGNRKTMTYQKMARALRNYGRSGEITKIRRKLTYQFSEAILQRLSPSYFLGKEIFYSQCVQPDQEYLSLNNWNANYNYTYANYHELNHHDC
Procedure, shortened: as §1

ELF4 = ELF4 (Homo sapiens, UniProt Q99607 1-663); conditions: protein: recombinant; tags: N-terminal GST; dsDNA, one strand shown
Sequence of ELF4 (Q99607 whole entry): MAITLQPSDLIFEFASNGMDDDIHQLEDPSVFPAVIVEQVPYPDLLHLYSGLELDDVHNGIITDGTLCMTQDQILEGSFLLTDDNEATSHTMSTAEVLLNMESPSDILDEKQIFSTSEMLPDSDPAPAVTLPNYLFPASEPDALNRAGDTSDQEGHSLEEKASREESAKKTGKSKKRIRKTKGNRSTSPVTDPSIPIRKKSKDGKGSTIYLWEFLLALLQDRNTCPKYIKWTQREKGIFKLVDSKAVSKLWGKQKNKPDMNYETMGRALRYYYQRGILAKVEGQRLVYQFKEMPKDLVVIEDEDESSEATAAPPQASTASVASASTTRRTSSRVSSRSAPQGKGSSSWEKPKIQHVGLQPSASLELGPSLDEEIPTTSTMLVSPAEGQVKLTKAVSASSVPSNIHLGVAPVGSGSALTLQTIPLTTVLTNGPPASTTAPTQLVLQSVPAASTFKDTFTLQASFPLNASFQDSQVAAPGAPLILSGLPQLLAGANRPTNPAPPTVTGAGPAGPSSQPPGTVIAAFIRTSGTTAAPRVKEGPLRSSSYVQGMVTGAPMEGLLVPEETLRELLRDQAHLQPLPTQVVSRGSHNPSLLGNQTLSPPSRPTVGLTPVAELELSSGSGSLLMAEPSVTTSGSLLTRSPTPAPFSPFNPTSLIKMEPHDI
Procedure, shortened: as §1

ELK4 = target: T9, ELK4 (Homo sapiens, UniProt P28324-2 1-405); conditions: protein: recombinant; tags: N-terminal GST; dsDNA, one strand shown
T9 sequence: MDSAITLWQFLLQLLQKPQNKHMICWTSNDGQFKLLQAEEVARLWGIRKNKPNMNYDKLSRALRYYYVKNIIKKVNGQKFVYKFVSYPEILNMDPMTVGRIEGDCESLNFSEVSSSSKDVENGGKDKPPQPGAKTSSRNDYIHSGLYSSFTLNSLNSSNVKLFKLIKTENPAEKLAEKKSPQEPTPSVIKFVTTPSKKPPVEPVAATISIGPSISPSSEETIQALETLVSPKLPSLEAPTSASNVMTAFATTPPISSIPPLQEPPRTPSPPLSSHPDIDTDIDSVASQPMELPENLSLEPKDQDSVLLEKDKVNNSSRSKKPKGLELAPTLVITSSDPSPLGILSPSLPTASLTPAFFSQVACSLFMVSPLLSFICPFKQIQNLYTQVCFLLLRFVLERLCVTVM
Procedure, shortened: as §1

ETV2 = target: T10, ETV2 (Homo sapiens, UniProt O00321 1-342); conditions: protein: recombinant; tags: N-terminal GST; dsDNA, one strand shown
T10 sequence: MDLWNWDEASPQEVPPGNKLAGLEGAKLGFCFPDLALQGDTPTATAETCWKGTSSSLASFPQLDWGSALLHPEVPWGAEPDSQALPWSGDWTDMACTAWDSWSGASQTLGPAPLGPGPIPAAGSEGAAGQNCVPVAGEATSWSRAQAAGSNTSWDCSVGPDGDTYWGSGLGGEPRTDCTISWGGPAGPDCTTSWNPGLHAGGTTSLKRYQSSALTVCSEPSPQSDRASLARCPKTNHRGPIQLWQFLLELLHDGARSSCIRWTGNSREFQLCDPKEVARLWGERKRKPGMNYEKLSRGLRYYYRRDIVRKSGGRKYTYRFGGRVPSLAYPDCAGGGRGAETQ
Procedure, shortened: as §1

ELF3 = target: T11, ELF3 (Homo sapiens, UniProt P78545 1-371); conditions: protein: recombinant; tags: N-terminal GST; dsDNA, one strand shown
T11 sequence: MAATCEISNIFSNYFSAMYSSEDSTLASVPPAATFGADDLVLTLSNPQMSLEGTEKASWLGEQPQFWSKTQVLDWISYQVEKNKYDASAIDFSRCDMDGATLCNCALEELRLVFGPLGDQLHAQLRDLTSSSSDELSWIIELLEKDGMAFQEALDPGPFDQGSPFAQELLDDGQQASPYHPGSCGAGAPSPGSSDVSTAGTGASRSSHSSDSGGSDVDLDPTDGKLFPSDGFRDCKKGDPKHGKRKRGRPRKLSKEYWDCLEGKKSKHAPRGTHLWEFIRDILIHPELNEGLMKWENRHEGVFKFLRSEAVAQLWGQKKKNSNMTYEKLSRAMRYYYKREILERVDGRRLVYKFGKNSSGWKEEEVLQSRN
Procedure, shortened: as §1

CRX = CRX (Homo sapiens, UniProt O43186 1-299); conditions: protein: recombinant; tags: N-terminal GST; dsDNA, one strand shown
Sequence of CRX (O43186 whole entry): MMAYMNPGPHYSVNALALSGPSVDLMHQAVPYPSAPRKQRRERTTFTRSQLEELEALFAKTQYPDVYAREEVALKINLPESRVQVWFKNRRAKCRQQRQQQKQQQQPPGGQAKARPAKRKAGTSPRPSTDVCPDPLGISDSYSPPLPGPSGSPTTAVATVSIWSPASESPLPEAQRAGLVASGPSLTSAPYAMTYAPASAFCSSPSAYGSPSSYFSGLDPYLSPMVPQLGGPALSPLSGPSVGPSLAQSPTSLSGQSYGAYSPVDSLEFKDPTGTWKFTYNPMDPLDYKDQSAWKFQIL
Procedure, shortened: as §1

ETV1 = ETV1 (Homo sapiens, UniProt P50549 1-477); conditions: protein: recombinant; tags: N-terminal GST; dsDNA, one strand shown
Sequence of ETV1 (P50549 whole entry): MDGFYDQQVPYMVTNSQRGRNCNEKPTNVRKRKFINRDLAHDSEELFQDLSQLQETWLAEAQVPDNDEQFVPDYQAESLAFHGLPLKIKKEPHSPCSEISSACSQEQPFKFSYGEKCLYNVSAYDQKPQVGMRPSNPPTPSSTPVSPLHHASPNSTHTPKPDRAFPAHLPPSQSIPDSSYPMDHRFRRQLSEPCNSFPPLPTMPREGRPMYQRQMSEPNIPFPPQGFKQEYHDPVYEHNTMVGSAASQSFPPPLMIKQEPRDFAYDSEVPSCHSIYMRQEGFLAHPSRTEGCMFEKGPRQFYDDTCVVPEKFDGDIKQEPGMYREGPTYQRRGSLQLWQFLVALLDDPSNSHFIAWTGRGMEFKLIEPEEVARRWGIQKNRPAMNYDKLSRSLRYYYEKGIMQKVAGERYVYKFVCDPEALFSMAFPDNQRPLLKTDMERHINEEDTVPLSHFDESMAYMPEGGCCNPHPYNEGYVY
Procedure, shortened: as §1

Sequence: GCGACT
- binding signal (FLI1): 1.15 fold enrichment (6-mer frequency, TF over GST control)
- binding signal (ELK1): 1.26 fold enrichment (6-mer frequency, TF over GST control)
- binding signal (GABPA): 1.13 fold enrichment (6-mer frequency, TF over GST control)
- binding signal (ERG): 1.24 fold enrichment (6-mer frequency, TF over GST control)
- binding signal (ELF1): 1.22 fold enrichment (6-mer frequency, TF over GST control)
- binding signal (EHF): 1.21 fold enrichment (6-mer frequency, TF over GST control)
- binding signal (SPI1): 1.2 fold enrichment (6-mer frequency, TF over GST control)
- binding signal (SPIB): 1.33 fold enrichment (6-mer frequency, TF over GST control)
- binding signal (ELK3): 1.25 fold enrichment (6-mer frequency, TF over GST control)
- binding signal (FEV): 1.31 fold enrichment (6-mer frequency, TF over GST control)
- binding signal (ETV5): 1.28 fold enrichment (6-mer frequency, TF over GST control)
- binding signal (HSF1): 1.11 fold enrichment (6-mer frequency, TF over GST control)
- binding signal (SPIC): 1.28 fold enrichment (6-mer frequency, TF over GST control)
- binding signal (ELF4): 1.13 fold enrichment (6-mer frequency, TF over GST control)
- binding signal (ELK4): 1.28 fold enrichment (6-mer frequency, TF over GST control)
- binding signal (ETV2): 1.55 fold enrichment (6-mer frequency, TF over GST control)
- binding signal (ELF3): 1.05 fold enrichment (6-mer frequency, TF over GST control)
- binding signal (CRX): 1.14 fold enrichment (6-mer frequency, TF over GST control)
- binding signal (ETV1): 1.22 fold enrichment (6-mer frequency, TF over GST control)
